# Reference: PubChem BioAssay (EPA / NIEHS)
# Where “and” joins values, the source holds several entries; their conditions need not be identical. Equal entries are not always repeated. Results filed as inconclusive are left out. Calls of active or inactive are those of the source. How the source made its calls: active means hit-call score of the fitted dose curve at least 0.9, where 1 is the maximum; inconclusive means response in the unintended direction; inactive means score below 0.9.
# Assays:
# [1] = molecular target: human Opioid Receptor Mu (Opiate Mu), OPRM1 (gene 4988) (UniProt P35372); assay: NVS_GPCR_hOpiate_mu: NovaScreen (NVS) G Protein-Coupled Receptor Assay for human Opioid Receptor Mu (Opiate Mu) (AID 2283290);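 further: hits lower bound tracer signal versus DMSO meaning displacement of the ligand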
# human Opioid Receptor Mu (Opiate Mu), OPRM1 (gene 4988), sequence (P35372 whole entry, looked up): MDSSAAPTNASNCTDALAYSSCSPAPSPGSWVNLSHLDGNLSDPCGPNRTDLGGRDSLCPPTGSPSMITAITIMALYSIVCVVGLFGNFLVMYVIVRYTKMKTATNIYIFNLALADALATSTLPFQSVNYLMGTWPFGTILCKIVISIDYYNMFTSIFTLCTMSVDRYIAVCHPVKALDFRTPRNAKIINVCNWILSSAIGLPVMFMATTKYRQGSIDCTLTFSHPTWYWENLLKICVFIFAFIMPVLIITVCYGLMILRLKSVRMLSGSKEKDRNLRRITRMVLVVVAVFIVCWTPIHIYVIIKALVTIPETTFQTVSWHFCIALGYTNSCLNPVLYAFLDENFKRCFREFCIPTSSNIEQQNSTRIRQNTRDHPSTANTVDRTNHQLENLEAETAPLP
# In short: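 Primary screen in duplicate at 25 uM, with actives followed in concentration series. CHO-derived receptor membranes, cell-free; bound radioligand read by scintillation counting after filtration at 2.5 h, decrease scored against DMSO.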
# [2] = molecular target: rat Gamma-Aminobutyric Acid Type B Receptor (GABBR), Gabbr1 (gene 81657) (UniProt Q9Z0U4); assay: NVS_GPCR_rGABBR: NovaScreen (NVS) G Protein-Coupled Receptor Assay for rat Gamma-Aminobutyric Acid Type B Receptor (GABBR) (AID 2283301)
# In short: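 Rat cortical membrane preparation, competitive radioligand binding for 1 h with filtration and scintillation readout. Actives from duplicate single-point 25 uM screening proceeded to concentration series with 50 uM top concentration.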
# [3] = molecular target: mouse Cholecystokinin, CCK2 Receptor (CCKB), Cckbr (gene 12426) (UniProt P56481); assay: NVS_GPCR_mCKKBCentral: NovaScreen (NVS) G Protein-Coupled Receptor Assay for mouse Cholecystokinin, CCK2 Receptor (CCKB) (AID 2283293)
# mouse Cholecystokinin, CCK2 Receptor (CCKB), Cckbr (gene 12426), sequence (P56481 whole entry, looked up): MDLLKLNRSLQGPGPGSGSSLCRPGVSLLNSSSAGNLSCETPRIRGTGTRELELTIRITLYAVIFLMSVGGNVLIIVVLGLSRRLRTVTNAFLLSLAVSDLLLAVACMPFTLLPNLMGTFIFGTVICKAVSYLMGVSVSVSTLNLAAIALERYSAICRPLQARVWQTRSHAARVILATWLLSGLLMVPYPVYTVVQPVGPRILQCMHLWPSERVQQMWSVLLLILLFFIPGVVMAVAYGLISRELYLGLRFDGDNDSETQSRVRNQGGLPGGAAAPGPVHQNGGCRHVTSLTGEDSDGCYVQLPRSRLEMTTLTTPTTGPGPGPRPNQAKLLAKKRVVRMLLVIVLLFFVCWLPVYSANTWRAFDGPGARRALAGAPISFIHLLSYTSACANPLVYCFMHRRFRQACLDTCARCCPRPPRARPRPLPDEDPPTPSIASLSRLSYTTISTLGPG
# In short: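 Mouse forebrain membrane preparation incubated 2 h with chemical and radioligand; bound radioactivity counted after filtration. Single-concentration duplicate screen at 25 uM, then concentration series to 50 uM max for hits, DMSO as baseline.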
# [4] = molecular target: guinea pig Serotonin, 5-Hydroxytryptamine Receptor 4 (5HT4), HTR4 (gene 100135548) (UniProt O70528); assay: NVS_GPCR_g5HT4: NovaScreen (NVS) G Protein-Coupled Receptor Assay for guinea pig Serotonin, 5-Hydroxytryptamine Receptor 4 (5HT4) (AID 2283294)
# guinea pig Serotonin, 5-Hydroxytryptamine Receptor 4 (5HT4), HTR4 (gene 100135548), sequence (O70528 whole entry, looked up): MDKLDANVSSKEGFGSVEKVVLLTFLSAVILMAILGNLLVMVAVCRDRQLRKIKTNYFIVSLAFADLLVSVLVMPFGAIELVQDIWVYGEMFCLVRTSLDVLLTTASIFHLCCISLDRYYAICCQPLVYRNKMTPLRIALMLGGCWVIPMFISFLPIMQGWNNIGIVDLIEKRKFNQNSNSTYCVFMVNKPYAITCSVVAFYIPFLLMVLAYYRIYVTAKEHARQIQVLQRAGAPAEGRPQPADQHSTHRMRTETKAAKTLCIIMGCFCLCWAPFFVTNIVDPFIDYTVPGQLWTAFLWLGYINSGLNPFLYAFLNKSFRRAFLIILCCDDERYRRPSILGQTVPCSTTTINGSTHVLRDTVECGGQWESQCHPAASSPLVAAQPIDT
# In short: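 Compounds first screened in duplicate at 25 uM, actives followed up in concentration series. Binding measured as displacement of specific radioligand from guinea pig striatal membranes, 1 h, filter-based scintillation read-out versus DMSO baseline.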
# [5] = molecular target: rat Serotonin, 5-Hydroxytryptamine Receptor (5HT), Non-Selective Binding, Htr1a (gene 24473) (UniProt P19327); assay: NVS_GPCR_r5HT_NonSelective: NovaScreen (NVS) G Protein-Coupled Receptor Assay for rat Serotonin, 5-Hydroxytryptamine Receptor (5HT), Non-Selective Binding (AID 2283295)
# rat Serotonin, 5-Hydroxytryptamine Receptor (5HT), Non-Selective Binding, Htr1a (gene 24473), sequence (P19327 whole entry, looked up): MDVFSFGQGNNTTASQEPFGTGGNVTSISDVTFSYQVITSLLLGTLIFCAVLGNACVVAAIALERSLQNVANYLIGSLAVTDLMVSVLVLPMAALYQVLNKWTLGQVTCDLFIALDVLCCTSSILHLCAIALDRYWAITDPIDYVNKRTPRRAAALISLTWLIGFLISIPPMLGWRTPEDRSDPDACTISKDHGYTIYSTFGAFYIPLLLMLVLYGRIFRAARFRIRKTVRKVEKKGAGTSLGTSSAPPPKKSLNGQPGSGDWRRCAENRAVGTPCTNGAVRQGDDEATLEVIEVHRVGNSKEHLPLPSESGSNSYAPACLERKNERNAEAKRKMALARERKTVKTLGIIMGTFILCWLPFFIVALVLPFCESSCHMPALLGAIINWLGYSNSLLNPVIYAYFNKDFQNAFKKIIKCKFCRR
# In short: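 Rat cortex membrane preparation incubated 1 h with radioligand and test chemical; bound radioactivity counted after filtration. Screening began in duplicate at 25 uM with concentration-series follow-up; fitting relative to DMSO.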
# [6] = molecular target: rat Adrenergic, Alpha 1A Receptor (Adra1A), Adra1a (gene 29412) (UniProt P43140); assay: NVS_GPCR_rAdra1A: NovaScreen (NVS) G Protein-Coupled Receptor Assay for rat Adrenergic, Alpha 1A Receptor (Adra1A) (AID 2283296)
# rat Adrenergic, Alpha 1A Receptor (Adra1A), Adra1a (gene 29412), sequence (P43140 whole entry, looked up): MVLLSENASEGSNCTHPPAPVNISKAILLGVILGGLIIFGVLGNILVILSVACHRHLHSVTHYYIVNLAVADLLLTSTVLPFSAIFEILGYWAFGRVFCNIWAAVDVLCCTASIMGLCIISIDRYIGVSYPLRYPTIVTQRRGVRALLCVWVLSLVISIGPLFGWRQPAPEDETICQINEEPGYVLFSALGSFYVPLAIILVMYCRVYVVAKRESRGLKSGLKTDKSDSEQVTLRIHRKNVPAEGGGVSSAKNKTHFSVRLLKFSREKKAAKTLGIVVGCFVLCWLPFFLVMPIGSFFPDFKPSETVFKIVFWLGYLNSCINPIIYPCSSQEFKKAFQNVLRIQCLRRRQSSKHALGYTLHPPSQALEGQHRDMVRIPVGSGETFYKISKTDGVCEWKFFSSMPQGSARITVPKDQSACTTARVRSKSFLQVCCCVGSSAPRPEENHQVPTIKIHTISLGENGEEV
# In short: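 Filter radiodetection after 1 h competitive binding on CEC-pretreated rat cortical membranes. Duplicate single-point screening at 25 uM; active chemicals retested across concentration series.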
# [7] = tested on: rat Adrenergic, Alpha 1B Receptor (Adra1B), gene 24173; assay: NVS_GPCR_rAdra1B: NovaScreen (NVS) G Protein-Coupled Receptor Assay for rat Adrenergic, Alpha 1B Receptor (Adra1B) (AID 2283297)
# In short: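 Filter-binding radioligand competition on membranes from rat liver, read after 1 h by scintillation counting. Single-concentration duplicate screen at 25 uM, followed by concentration-response on actives, normalised to DMSO.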
# [8] = molecular target: rat Adrenergic Receptor, Alpha 2 (Adra2), Non-selective Binding, Adra2a (gene 25083) (UniProt P22909); assay: NVS_GPCR_rAdra2_NonSelective: NovaScreen (NVS) G Protein-Coupled Receptor Assay for rat Adrenergic Receptor, Alpha 2 (Adra2), Non-selective Binding (AID 2283299)
# rat Adrenergic Receptor, Alpha 2 (Adra2), Non-selective Binding, Adra2a (gene 25083), sequence (P22909 whole entry, looked up): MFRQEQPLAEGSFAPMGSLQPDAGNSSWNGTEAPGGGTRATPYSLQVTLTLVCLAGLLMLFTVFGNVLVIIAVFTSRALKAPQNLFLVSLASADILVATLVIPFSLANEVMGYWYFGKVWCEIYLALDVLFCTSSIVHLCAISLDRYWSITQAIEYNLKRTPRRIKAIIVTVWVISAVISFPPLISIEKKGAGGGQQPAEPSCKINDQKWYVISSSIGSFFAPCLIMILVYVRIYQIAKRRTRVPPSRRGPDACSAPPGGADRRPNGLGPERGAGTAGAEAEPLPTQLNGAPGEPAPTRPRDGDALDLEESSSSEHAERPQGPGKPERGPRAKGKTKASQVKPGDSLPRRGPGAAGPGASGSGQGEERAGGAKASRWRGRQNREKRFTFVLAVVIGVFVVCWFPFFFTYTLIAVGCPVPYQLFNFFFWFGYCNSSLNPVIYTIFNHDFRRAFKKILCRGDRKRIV
# In short: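 Filter-based scintillation counting of radioligand binding to rat cortical membrane receptors, measured 1.25 hours post-dosing; loss of signal versus DMSO indicates displacement. Initial single-concentration duplicate at 25 uM, then concentration series.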
# Adra2b (gene 24174) = Adra2b (gene 24174) (UniProt P19328); assay: NVS_GPCR_rmAdra2B: NovaScreen (NVS) G Protein-Coupled Receptor Assay for hybird cells Adrenergic, Alpha 2B Receptor (Adra2B) (AID 2283306)
# Adra2b (gene 24174), sequence (P19328 whole entry, looked up): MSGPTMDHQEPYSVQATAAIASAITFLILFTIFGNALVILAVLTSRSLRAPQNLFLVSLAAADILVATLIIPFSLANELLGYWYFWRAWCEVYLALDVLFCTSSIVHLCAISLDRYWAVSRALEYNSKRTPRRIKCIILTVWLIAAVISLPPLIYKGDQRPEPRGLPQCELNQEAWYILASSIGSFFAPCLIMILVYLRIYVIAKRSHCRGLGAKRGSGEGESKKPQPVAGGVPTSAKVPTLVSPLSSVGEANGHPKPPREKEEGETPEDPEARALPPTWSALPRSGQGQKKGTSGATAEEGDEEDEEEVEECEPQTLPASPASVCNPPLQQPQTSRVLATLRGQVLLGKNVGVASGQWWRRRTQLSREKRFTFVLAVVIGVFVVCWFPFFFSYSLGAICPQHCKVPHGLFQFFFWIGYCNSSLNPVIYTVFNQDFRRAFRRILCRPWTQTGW
# In short: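 Compounds screened first at 25 uM in duplicate, with actives followed up in concentration-response; specific radioligand displacement from hybrid neuroglioma/blastoma cell membrane preparations measured by filter scintillation counting after 1 h, normalized to DMSO.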
# [9] = molecular target: rat Neurokinin-1 Receptor (NK1), Tacr1 (gene 24807) (UniProt P14600); assay: NVS_GPCR_rNK1: NovaScreen (NVS) G Protein-Coupled Receptor Assay for rat Neurokinin-1 Receptor (NK1) (AID 2283309)
# In short: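 Competitive radioligand binding to NK1 in rat submaxillary membranes, 1 h incubation, filtration and scintillation read-out. Compounds first screened at 25 uM in duplicate, then concentration-response for actives; signal loss relative to DMSO.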
# [10] = molecular target: human Neonicotinoid receptor (NNR), CHRNA2 (gene 1135) (UniProt Q15822); assay: NVS_LGIC_hNNR_NBungSens: NovaScreen (NVS) Ligand-Gated Ion Channel Assay for human Neonicotinoid receptor (NNR) (AID 2283313)
# In short: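 Compounds first screened in duplicate at 25 uM, then actives re-tested in single-replicate dose series up to 50 uM. Binding measured as displacement of specific radioligand from neuroblastoma membrane receptors after 2 h, scintillation read on filters.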
# [11] = molecular target: rat Histamine Receptor (H3), Hrh3 (gene 85268) (UniProt Q9QYN8); assay: NVS_GPCR_rH3: NovaScreen (NVS) G Protein-Coupled Receptor Assay for rat Histamine Receptor (H3) (AID 2283303)
# In short: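 Filter-binding radioligand competition on rat forebrain membranes, 1 h incubation; compounds screened at 25 µM in duplicate and followed in concentration series to 50 µM, loss of bound signal vs DMSO.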
# [12] = molecular target: Metabotropic glutamate receptor 1 (Rattus norvegicus) (UniProt P23385); assay: NVS_GPCR_rmMGluR1: NovaScreen (NVS) G Protein-Coupled Receptor Assay for rat Glutamate Metabotropic Receptor 1 (MGluR1) (AID 2283305)
# In short: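 Binding to native receptor from rat cerebellum extract, measured as displacement of a radioligand (scintillation counting, filter separation) after 1 hour. Compounds tested at 25 uM in duplicate, then titrated to a 50 uM maximum.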
# [13] = molecular target: rat Glutamate Metabotropic Receptor 5 (MGluR5), Grm5 (gene 24418) (UniProt P31424); assay: NVS_GPCR_rmMGluR5: NovaScreen (NVS) G Protein-Coupled Receptor Assay for rat Glutamate Metabotropic Receptor 5 (MGluR5) (AID 2283307)
# rat Glutamate Metabotropic Receptor 5 (MGluR5), Grm5 (gene 24418), sequence (P31424 whole entry, looked up): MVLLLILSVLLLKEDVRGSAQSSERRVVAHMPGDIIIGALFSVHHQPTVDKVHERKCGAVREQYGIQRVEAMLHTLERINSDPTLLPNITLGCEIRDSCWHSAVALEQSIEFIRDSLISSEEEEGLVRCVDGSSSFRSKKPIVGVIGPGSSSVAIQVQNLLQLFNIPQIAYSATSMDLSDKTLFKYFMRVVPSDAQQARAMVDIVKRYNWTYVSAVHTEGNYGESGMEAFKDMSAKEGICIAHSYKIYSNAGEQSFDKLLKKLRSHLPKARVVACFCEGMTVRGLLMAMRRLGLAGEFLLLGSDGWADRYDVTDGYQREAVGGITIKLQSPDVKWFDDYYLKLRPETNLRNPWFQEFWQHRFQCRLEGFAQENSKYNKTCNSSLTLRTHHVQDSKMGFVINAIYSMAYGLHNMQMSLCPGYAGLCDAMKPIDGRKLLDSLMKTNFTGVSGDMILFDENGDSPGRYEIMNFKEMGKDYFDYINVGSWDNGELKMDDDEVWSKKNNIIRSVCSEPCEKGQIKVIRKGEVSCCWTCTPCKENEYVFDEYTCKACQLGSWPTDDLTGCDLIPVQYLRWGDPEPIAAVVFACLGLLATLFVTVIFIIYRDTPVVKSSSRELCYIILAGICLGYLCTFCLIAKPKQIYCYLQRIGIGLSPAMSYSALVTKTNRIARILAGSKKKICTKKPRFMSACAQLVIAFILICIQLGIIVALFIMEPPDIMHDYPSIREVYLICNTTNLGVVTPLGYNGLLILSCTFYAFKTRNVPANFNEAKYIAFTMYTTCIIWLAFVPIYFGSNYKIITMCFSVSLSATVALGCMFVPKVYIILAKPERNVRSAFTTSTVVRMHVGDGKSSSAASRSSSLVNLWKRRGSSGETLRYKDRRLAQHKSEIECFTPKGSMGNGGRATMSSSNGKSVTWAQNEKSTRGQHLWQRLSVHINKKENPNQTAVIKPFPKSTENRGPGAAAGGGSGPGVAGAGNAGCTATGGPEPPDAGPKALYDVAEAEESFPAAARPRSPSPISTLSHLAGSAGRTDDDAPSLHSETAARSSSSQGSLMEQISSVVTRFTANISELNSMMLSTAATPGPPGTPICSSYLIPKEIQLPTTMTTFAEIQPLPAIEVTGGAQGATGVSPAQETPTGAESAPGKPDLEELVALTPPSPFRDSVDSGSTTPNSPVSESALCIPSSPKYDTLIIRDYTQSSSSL
# In short: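 Compounds first screened in duplicate at 25 uM, then in concentration series up to 50 uM if over threshold. Radioligand displacement on rat whole-brain membranes, filtration and scintillation counting after 1.5 h; binding loss relative to DMSO.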
# [14] = molecular target: rat Neurokinin-3 Receptor (NK3), Tacr3 (gene 24808) (UniProt P16177); assay: NVS_GPCR_rNK3: NovaScreen (NVS) G Protein-Coupled Receptor Assay for rat Neurokinin-3 Receptor (NK3) (AID 2283310)
# In short: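 Filter-based radioligand displacement on rat cortex membrane preparations, read by scintillation 2 h post-dose. Chemicals first tested in duplicate at 25 uM; actives followed up in concentration series with a 50 uM maximum.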
# [15] = molecular target: rat Opioid Receptor, Non-selective Sodium (Na+) Binding, Oprm1 (gene 25601) (UniProt P33535); assay: NVS_GPCR_rOpiate_NonSelectiveNa: NovaScreen (NVS) G Protein-Coupled Receptor Assay for rat Opioid Receptor, Non-selective Sodium (Na+) Binding (AID 2283311)
# rat Opioid Receptor, Non-selective Sodium (Na+) Binding, Oprm1 (gene 25601), sequence (P33535 whole entry, looked up): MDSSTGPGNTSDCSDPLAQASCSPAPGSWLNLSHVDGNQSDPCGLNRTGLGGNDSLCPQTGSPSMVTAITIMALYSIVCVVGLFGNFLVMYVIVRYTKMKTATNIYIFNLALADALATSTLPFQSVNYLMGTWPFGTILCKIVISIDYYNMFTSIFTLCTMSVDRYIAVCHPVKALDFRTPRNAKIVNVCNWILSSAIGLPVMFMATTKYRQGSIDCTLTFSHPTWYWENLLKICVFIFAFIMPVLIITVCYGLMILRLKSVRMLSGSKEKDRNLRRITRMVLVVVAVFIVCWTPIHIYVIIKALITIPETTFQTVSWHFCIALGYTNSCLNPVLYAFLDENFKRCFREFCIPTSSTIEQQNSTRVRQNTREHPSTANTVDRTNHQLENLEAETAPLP
# In short: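 Filtration radioligand binding on rat forebrain membrane preparations, read 1.5 h after dosing. Single-concentration 25 µM primary screen in duplicate, followed by singleton concentration series to 50 µM max for actives; DMSO baseline.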
# [16] = molecular target: guinea pig Bradykinin Receptor B2 (BK2), BDKRB2 (gene 100135486) (UniProt O70526); assay: NVS_GPCR_gBK2: NovaScreen (NVS) G Protein-Coupled Receptor Assay for guinea pig Bradykinin Receptor B2 (BK2) (AID 2283292)
# In short: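 Guinea pig ileum membrane preparation incubated 1 h with radioligand and test chemical; bound counts measured after filtration. Primary duplicate screening at 25 uM, then singleton concentration series with a 50 uM top dose; DMSO as baseline.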
# [17] = molecular target: rat Adrenergic Receptor, Beta (Adrb), Non-selective Binding, Adrb1 (gene 24925) (UniProt P18090); assay: NVS_GPCR_rAdrb_NonSelective: NovaScreen (NVS) G Protein-Coupled Receptor Assay for rat Adrenergic Receptor, Beta (Adrb), Non-selective Binding (AID 2283298)
# In short: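 Rat cortical membranes incubated 1 h with beta-adrenergic radioligand and test chemical; bound ligand measured by filtration and scintillation counting. Screen at 25 uM duplicate, then concentration series with 50 uM maximum; loss of signal versus DMSO.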
# [18] = molecular target: rat Corticotropin Releasing Factor Receptor (CRF), Crhr1 (gene 58959) (UniProt P35353); assay: NVS_GPCR_rCRF: NovaScreen (NVS) G Protein-Coupled Receptor Assay for rat Corticotropin Releasing Factor Receptor (CRF) (AID 2283300)
# In short: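 Single-concentration (25 uM, duplicate) radioligand binding on rat cortical membrane preparations, counted by scintillation after 2 h. Activity scored as signal loss relative to DMSO negative control.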
# [19] = molecular target: rat Neurotensin Receptor (NTS), Ntsr1 (gene 366274) (UniProt P20789); assay: NVS_GPCR_rNTS: NovaScreen (NVS) G Protein-Coupled Receptor Assay for rat Neurotensin Receptor (NTS) (AID 2283308)
# In short: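 Single-point duplicates at 25 uM, then concentration series to 50 uM max for hits, measured radioligand displacement on rat forebrain membrane preparations. Bound label counted by filtration scintillation at 1 h; signal loss relative to DMSO fitted.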
structure (smiles),measurement,setting,value
O=C1C2(Cl)C3(Cl)C4(Cl)C(Cl)(Cl)C5(Cl)C3(Cl)C1(Cl)C5(Cl)C24Cl (configuration not stated),AC50,[1],1.63 µM (active) and 2.66 µM (active) and 1.08 µM (active)
same,outcome,[2],inactive
CCOP(=S)(OCC)SCSP(=S)(OCC)OCC,outcome,[1],inactive
ClC1=C(Cl)[C@]2(Cl)[C@H]3[C@H]([C@H]4C=C[C@H]3C4)[C@@]1(Cl)C2(Cl)Cl,outcome,[1],inactive
CC(C)(C)c1cc(O)ccc1O,outcome,[1],inactive
O=C(O)C(F)(F)C(F)(F)C(F)(F)C(F)(F)C(F)(F)C(F)(F)C(F)(F)C(F)(F)C(F)(F)C(F)(F)F,AC50,[1],12.4 µM (active)
CC(C)(C)CC(C)(C)c1ccc(O)cc1,AC50,[1],16.7 µM (active)
same,outcome,[3],inactive
CCN1CCC2(CC1)COc1cc3c(cc12)N(C(=O)c1ccc(-c2ccc(-c4nnc(C)o4)cc2C)cc1)CC3,AC50,[4],2.96 µM (active)
same,AC50,[5],23.4 µM (active)
same,AC50,[6],16.4 µM (active)
same,AC50,[7],10.9 µM (active)
same,AC50,[8],18.6 µM (active)
same,AC50,Adra2b (gene 24174),10.1 µM (active)
same,AC50,[9],10.7 µM (active)
same,AC50,[10],5.41 µM (active)
O=C(OC1CCCCC1)c1ccccc1C(=O)OC1CCCCC1,outcome,[1],inactive
CC(=O)[O][Hg][c]1ccccc1,AC50,[1],0.0908 µM (active)
same,AC50,[3],25 µM (active)
same,AC50,[4],14.2 µM (active)
same,AC50,[5],19.8 µM (active)
same,AC50,[6],25 µM (active)
same,AC50,[7],3.43 µM (active)
same,AC50,[8],3.96 µM (active)
same,AC50,[2],38.5 µM (active)
same,AC50,[11],40.2 µM (active)
same,AC50,[12],10.8 µM (active)
same,AC50,Adra2b (gene 24174),11.9 µM (active)
same,outcome,[13],inactive
same,AC50,[14],16.8 µM (active)
same,AC50,[15],30 µM (active)
Nc1ncc([N+](=O)[O-])s1,AC50,[1],17.6 µM (active)
COc1cc(-c2ccc(N)c(OC)c2)ccc1N,AC50,Adra2b (gene 24174),15.5 µM (active)
C[C@@H]1C[C@@H]([C@H](O)CC2CC(=O)NC(=O)C2)C(=O)[C@@H](C)C1,outcome,[9],inactive
O=C(Nc1ccc2[nH]ccc2c1)c1cc2cc(F)ccc2n1Cc1cccc(F)c1,outcome,[1],inactive
same,outcome,[16],inactive
C=C(C)C(=O)[O][Sn]([CH2]CCC)([CH2]CCC)[CH2]CCC,AC50,[1],0.653 µM (active)
same,AC50,[16],12 µM (active)
same,AC50,[3],2.88 µM (active)
same,AC50,[4],2.78 µM (active)
same,AC50,[5],13.8 µM (active)
same,AC50,[6],13 µM (active)
same,AC50,[7],4.59 µM (active)
same,AC50,[17],20.5 µM (active)
same,AC50,[8],3.25 µM (active)
same,outcome,[18],inactive
same,AC50,[11],25 µM (active)
same,AC50,[12],4.13 µM (active)
same,AC50,Adra2b (gene 24174),3.08 µM (active)
same,AC50,[13],18.1 µM (active)
same,outcome,[19],inactive
same,AC50,[14],1.4 µM (active)
same,AC50,[15],8.6 µM (active)
CCC(=O)C(CC(C)N(C)C)(c1ccccc1)c1ccccc1 (configuration not stated),AC50,[5],7.26 µM (active)
same,AC50,[8],12 µM (active)
same,AC50,Adra2b (gene 24174),6.79 µM (active)
O=[N+]([O-])c1ccc(O)c([N+](=O)[O-])c1,AC50,[3],25 µM (active)
